# Shown is part of a subset that was picked to be rich in the strongest signals.
# B1: Clec18Av1 (Homo sapiens), A5D8T8 (protein)
# chain: MLHPETSPGRGHLLAVLLALLGTAWAEVWPPQLQEQAPMAGALNRKESFLLLSLHNRLRSWVQPPAADMRRLDWSDSLAQLAQARAALCGTPTPSLASGLWRTLQVGWNMQLLPAGLVSFVEVVSLWFAEGQRYSHAAGECARNATCTHYTQLVWATSSQLGCGRHLCSAGQAAIEAFVCAYSPRGNWEVNGKTIVPYKKGAWCSLCTASVSGCFKAWDHAGGLCEVPRNPCRMSCQNHGRLNISTCHCHCPPGYTGRYCQVRCSLQCVHGRFREEECSCVCDIGYGGAQCATKVHFPFHTCDLRIDGDCFMVSSEADTYYRARMKCQRKGGVLAQIKSQKVQDILAFYLGRLETTNEVIDSDFETRNFWIGLTYKTAKDSFRWATGEHQAFTSFAFGQPDNHGFGNCVELQASAAFNWNDQRCKTRNRYICQFAQEHISRWGPGS
# How the values were obtained:
# Test in all cases: glycan array binding signal (z-score within array); higher = stronger binding
# Conditions in all cases: glycan notation: IUPAC condensed, linker removed
# [1] = target: Fuc(a1-2)Gal(b1-3)GalNAc(b1-3)Gal(a1-4)Gal(b1-4)Glc
# Summary of the method: (§1)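 Glycan array data were curated from 3228 arrays in the Consortium for Functional Glycomics database and kept only where the protein sequence was available. Glycan names were converted to IUPAC-condensed notation, and columns mapping to the same glycan were averaged. The binding signal is a within-array Z-score, averaged across arrays of the same protein sequence at different concentrations or buffers and across linkers. Negative Z-scores can be read as non-binding.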
# [2] = target: Fuc(a1-2)Gal(b1-3)GlcNAc(b1-3)[Fuc(a1-2)Gal(b1-3)GlcNAc(b1-6)]GalNAc
# Summary of the method: as §1
# [3] = target: Fuc(a1-2)Gal(b1-4)[Fuc(a1-3)]GlcNAc
# Summary of the method: as §1
# [4] = target: Fuc(a1-2)[Gal(a1-3)]Gal(b1-4)GlcNAc(b1-2)Man(a1-3)[Fuc(a1-2)[Gal(a1-3)]Gal(b1-4)GlcNAc(b1-2)Man(a1-6)]Man(b1-4)GlcNAc(b1-4)GlcNAc
# Summary of the method: as §1
# [5] = target: Fuc(a1-2)[Gal(a1-3)]Gal(b1-4)[Fuc(a1-3)]GlcNAc(b1-3)GalNAc
# Summary of the method: as §1
# [6] = target: Fuc(a1-2)[GalNAc(a1-3)]Gal(b1-3)GlcNAc
# Summary of the method: as §1
# [7] = target: Fuc(a1-3)[Gal(b1-4)]GlcNAc(b1-3)GalNAc
# Summary of the method: as §1
# [8] = target: Fuc(a1-3)[Gal3S(b1-4)]GlcNAc
# Summary of the method: as §1
# [9] = target: Gal(a1-3)Gal(b1-3)GlcNAc(b1-2)Man
# Summary of the method: as §1
# [10] = target: Gal(a1-6)Glc
# Summary of the method: as §1
# [11] = target: Gal(b1-3)GlcNAc(a1-6)Gal(b1-4)GlcNAc
# Summary of the method: as §1
# [12] = target: Gal(b1-4)GlcNAc(b1-2)Man(a1-3)[Gal(b1-4)GlcNAc(b1-2)Man(a1-6)][Gal(b1-4)GlcNAc(b1-4)]Man(b1-4)GlcNAc(b1-4)[Fuc(a1-6)]GlcNAc
# Summary of the method: as §1
# [13] = target: Gal(b1-4)GlcNAc(b1-2)Man(a1-3)[Gal(b1-4)GlcNAc(b1-2)Man(a1-6)][GlcNAc(b1-4)]Man(b1-4)GlcNAc(b1-4)[Fuc(a1-6)]GlcNAc
# Summary of the method: as §1
# [14] = target: Gal(b1-4)GlcNAc(b1-2)[Gal(b1-4)GlcNAc(b1-6)]Man(a1-6)[GlcNAc(b1-4)][Gal(b1-4)GlcNAc(b1-2)Man(a1-3)]Man(b1-4)GlcNAc(b1-4)GlcNAc
# Summary of the method: as §1
# [15] = target: Gal(b1-4)GlcNAc(b1-3)Gal(b1-3)GalNAc
# Summary of the method: as §1
# [16] = target: Gal(b1-4)GlcNAc(b1-3)Gal(b1-4)GlcNAc(b1-2)Man(a1-3)[Gal(b1-4)GlcNAc(b1-3)Gal(b1-4)GlcNAc(b1-2)Man(a1-6)]Man(b1-4)GlcNAc(b1-4)[Fuc(a1-6)]GlcNAc
# Summary of the method: as §1
# [17] = target: Gal3S(b1-3)GalNAc
# Summary of the method: as §1
# [18] = target: GlcA3S(b1-3)Gal(b1-4)GlcNAc(b1-2)Man
# Summary of the method: as §1
# [19] = target: GlcNAc(a1-4)Gal(b1-4)GlcNAc(b1-3)Gal(b1-4)Glc
# Summary of the method: as §1
# [20] = target: GlcNAc(a1-4)Gal(b1-4)GlcNAc(b1-3)Gal(b1-4)[Fuc(a1-3)]GlcNAc(b1-3)Gal(b1-4)[Fuc(a1-3)]GlcNAc
# Summary of the method: as §1
# [21] = target: GlcNAc(b1-2)Man(a1-3)[GlcNAc(b1-2)Man(a1-6)]Man(b1-4)GlcNAc(b1-4)[Fuc(a1-6)]GlcNAc
# Summary of the method: as §1
# [22] = target: GlcNAc(b1-2)[GlcNAc(b1-4)]Man(a1-3)[GlcNAc(b1-4)][GlcNAc(b1-2)[GlcNAc(b1-6)]Man(a1-6)]Man(b1-4)GlcNAc(b1-4)[Fuc(a1-6)]GlcNAc
# Summary of the method: as §1
# [23] = target: GlcNAc(b1-2)[GlcNAc(b1-6)]Man(a1-6)[GlcNAc(b1-2)Man(a1-3)]Man(b1-4)GlcNAc(b1-4)GlcNAc
# Summary of the method: as §1
# [24] = target: GlcNAc(b1-3)Gal(b1-4)GlcNAc(b1-2)Man(a1-3)[GlcNAc(b1-3)Gal(b1-4)GlcNAc(b1-2)Man(a1-6)]Man(b1-4)GlcNAc(b1-4)GlcNAc
# Summary of the method: as §1
# [25] = target: GlcNAc(b1-3)Gal(b1-4)GlcNAc(b1-3)Gal(b1-4)GlcNAc
# Summary of the method: as §1
# [26] = target: GlcNAc(b1-3)Gal(b1-4)GlcNAc(b1-3)Gal(b1-4)GlcNAc(b1-2)Man(a1-3)[GlcNAc(b1-3)Gal(b1-4)GlcNAc(b1-3)Gal(b1-4)GlcNAc(b1-2)Man(a1-6)]Man(b1-4)GlcNAc(b1-4)[Fuc(a1-6)]GlcNAc
# Summary of the method: as §1
# [27] = target: GlcNAc(b1-3)[GlcNAc(b1-6)]GalNAc
# Summary of the method: as §1
# [28] = target: Kdn(a2-3)Gal(b1-4)[Fuc(a1-3)]GlcNAc
# Summary of the method: as §1
# [29] = target: Man(b1-4)GlcNAc
# Summary of the method: as §1
# [30] = target: Neu5Ac(a2-3)Gal(b1-3)GlcNAc6S
# Summary of the method: as §1
# [31] = target: Neu5Ac(a2-3)Gal(b1-4)GlcNAc(b1-2)[Neu5Ac(a2-3)Gal(b1-4)GlcNAc(b1-4)]Man(a1-3)[GlcNAc(b1-4)][Neu5Ac(a2-3)Gal(b1-4)GlcNAc(b1-2)[Neu5Ac(a2-3)Gal(b1-4)GlcNAc(b1-6)]Man(a1-6)]Man(b1-4)GlcNAc(b1-4)GlcNAc
# Summary of the method: as §1
# [32] = target: Neu5Ac(a2-3)Gal(b1-4)GlcNAc(b1-6)GalNAc
# Summary of the method: as §1
# [33] = target: Neu5Ac(a2-3)Gal(b1-4)[Fuc(a1-3)]GlcNAc6S
# Summary of the method: as §1
# [34] = target: Neu5Ac(a2-3)Gal6S(b1-4)GlcNAc
# Summary of the method: as §1
# [35] = target: Neu5Ac(a2-3)[Neu5Ac(a2-6)]GalNAc
# Summary of the method: as §1
# [36] = target: Neu5Ac(a2-6)Gal(b1-4)GlcNAc(b1-2)Man(a1-3)[GlcNAc(b1-4)][Neu5Ac(a2-6)Gal(b1-4)GlcNAc(b1-2)Man(a1-6)]Man(b1-4)GlcNAc(b1-4)GlcNAc
# Summary of the method: as §1
# [37] = target: Neu5Ac(a2-6)Gal(b1-4)GlcNAc(b1-2)Man(a1-3)[Neu5Ac(a2-6)Gal(b1-4)GlcNAc(b1-2)Man(a1-6)]Man(b1-4)GlcNAc(b1-4)[Fuc(a1-6)]GlcNAc
# Summary of the method: as §1
# [38] = target: Neu5Ac(a2-6)Gal(b1-4)GlcNAc(b1-2)Man(a1-6)[GlcNAc(b1-2)Man(a1-3)]Man(b1-4)GlcNAc(b1-4)GlcNAc
# Summary of the method: as §1
# [39] = target: Neu5Gc(a2-3)Gal(b1-3)[Fuc(a1-4)]GlcNAc
# Summary of the method: as §1
# [40] = target: Neu5Gc(a2-8)Neu5Gc(a2-6)Gal(b1-4)GlcNAc
# Summary of the method: as §1
binder,measurement,setting,value
B1,glycan array binding signal (z-score),[1],-0.849
same,glycan array binding signal (z-score),[2],4.48
same,glycan array binding signal (z-score),[3],-0.818
same,glycan array binding signal (z-score),[4],3.05
same,glycan array binding signal (z-score),[5],-0.446
same,glycan array binding signal (z-score),[6],-0.502
same,glycan array binding signal (z-score),[7],1.02
same,glycan array binding signal (z-score),[8],-0.843
same,glycan array binding signal (z-score),[9],3.22
same,glycan array binding signal (z-score),[10],-0.747
same,glycan array binding signal (z-score),[11],4.04
same,glycan array binding signal (z-score),[12],2.24
same,glycan array binding signal (z-score),[13],0.712
same,glycan array binding signal (z-score),[14],3.23
same,glycan array binding signal (z-score),[15],3.37
same,glycan array binding signal (z-score),[16],2.85
same,glycan array binding signal (z-score),[17],-0.82
same,glycan array binding signal (z-score),[18],-0.197
same,glycan array binding signal (z-score),[19],-0.356
same,glycan array binding signal (z-score),[20],4.79
same,glycan array binding signal (z-score),[21],3.54
same,glycan array binding signal (z-score),[22],-0.868
same,glycan array binding signal (z-score),[23],-0.432
same,glycan array binding signal (z-score),[24],1.53
same,glycan array binding signal (z-score),[25],-0.861
same,glycan array binding signal (z-score),[26],-0.74
same,glycan array binding signal (z-score),[27],-0.808
same,glycan array binding signal (z-score),[28],0.16
same,glycan array binding signal (z-score),[29],-0.825
same,glycan array binding signal (z-score),[30],-0.859
same,glycan array binding signal (z-score),[31],-0.868
same,glycan array binding signal (z-score),[32],1.49
same,glycan array binding signal (z-score),[33],-0.818
same,glycan array binding signal (z-score),[34],-0.585
same,glycan array binding signal (z-score),[35],-0.853
same,glycan array binding signal (z-score),[36],-0.604
same,glycan array binding signal (z-score),[37],3.58
same,glycan array binding signal (z-score),[38],4.86
same,glycan array binding signal (z-score),[39],-0.646
same,glycan array binding signal (z-score),[40],0.057
